Source: PubChem BioAssay

biological target: Albumin (Bos taurus) (UniProt P02769); assay: bovine serum albumin binders on microarray, profiling panel, artefact control for SMM control protein annotation, biochemical, small-molecule microarray, Alexa647 label, 635/667 nm fluorescence (AID 1118); settings: BSA-A647 binding, fluorescence 635 nm, higher = more signal;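 further: score merges 667 nm emission intensity and signal-to-noise per printed compound spot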
Sequence (P02769 whole entry, looked up): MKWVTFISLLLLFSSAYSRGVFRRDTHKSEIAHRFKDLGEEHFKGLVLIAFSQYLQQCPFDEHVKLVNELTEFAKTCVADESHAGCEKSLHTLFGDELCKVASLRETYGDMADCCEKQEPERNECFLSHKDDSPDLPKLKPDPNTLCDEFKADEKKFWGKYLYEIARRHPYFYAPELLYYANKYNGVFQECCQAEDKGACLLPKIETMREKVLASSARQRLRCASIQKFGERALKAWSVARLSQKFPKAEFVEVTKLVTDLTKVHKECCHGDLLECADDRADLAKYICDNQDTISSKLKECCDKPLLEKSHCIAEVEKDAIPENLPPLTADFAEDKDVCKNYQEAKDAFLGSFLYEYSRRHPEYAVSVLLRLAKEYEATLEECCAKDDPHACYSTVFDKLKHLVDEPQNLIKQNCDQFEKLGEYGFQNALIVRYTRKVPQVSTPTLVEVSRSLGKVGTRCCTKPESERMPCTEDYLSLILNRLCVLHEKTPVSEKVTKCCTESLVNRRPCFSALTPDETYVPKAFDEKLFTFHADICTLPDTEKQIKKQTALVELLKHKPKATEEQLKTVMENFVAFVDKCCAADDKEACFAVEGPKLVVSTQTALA

SMILES | composite z-score
CN1C(=O)C2C=CC(C(O)c3ccc(F)cc3)N(N(c3ccccc3)c3ccccc3)C2C1=O (stereo not given) | 0.698
Cc1ccc(S[C@]2(C(=O)O)CC(=O)N(Cc3ccccc3C(F)(F)F)[C@@H]2c2ccc(CO)cc2I)cc1 | 0.426
C[N+](C)(C)CCCC[C@@H]1NC(=O)[C@@H]2C[C@H](C(=O)NCCCCCN)[C@H](c3ccc(O)cc3)N2C1=O | 0.877
COCCOC(=O)N1C(=O)[C@@]2(c3cc(C#CCCO)ccc31)[C@H](c1ccc(O)cc1)N1[C@H](c3ccccc3)[C@H](c3ccccc3)OC(=O)[C@H]1[C@@H]2C(=O)N1CCN(c2ncccn2)CC1 | 0.435
O=C(CS)NCCCCCNC(=O)[C@@H]1C[C@@H]2C(=O)NCC(=O)N2[C@@H]1c1ccc(O)cc1 | -0.911
O=C1C2C=CC(C(O)C=Cc3ccc([N+](=O)[O-])cc3)N(n3cnnc3)C2C(=O)N1Cc1ccccc1 (stereo not given) | 0.235
C=C(/C(=C/C[C@H](OC(=O)c1ccncc1)c1ccc(OCCO)cc1)c1cc(C(=O)OC)ccc1OC)C(C)C | 0.605
CN(C)CCCC[C@@H]1NC(=O)[C@H]2C[C@@H](C(=O)NCCCCCN)[C@@H](c3cccc(OCCO)c3)N2C1=O | 0.878
CCCNC(=O)[C@@H]1c2ccccc2C(=O)N(Cc2ccccc2OC)[C@H]1c1ccc(CO)cc1 | 0.735
Cc1ccc(S[C@]2(C(=O)O)CC(=O)N(C(C)C)[C@@H]2c2ccc(CO)cc2)cc1 | 0.07
COCCCNC(=O)[C@@]1(CCS(=O)(=O)c2ccccc2)N=C(c2ccc(OCCCO)cc2)O[C@H]1c1ccccc1N=[N+]=[N-] | 0.955
C=CC[C@@]1(C(=O)N2CCCCC2)N=C(c2ccc(OCCCO)cc2)O[C@@H]1c1ccccc1CN=[N+]=[N-] | 0.866
C#CCN1[C@@H](Cc2ccc(O)cc2)C(=O)O[C@H](Cc2ccccc2)[C@@H]1/C=C/C1CC1 | -0.545
OCC1C=C(/C=C/c2ccccc2)CN1Cc1ccccc1Br (stereo not given) | 0.718
COc1ccc(C(=O)Nc2ccc(CN3C(=O)[C@]4(O[C@H](CC(=O)N5CCC[C@H]5CO)[C@@H]([Si](C)(C)c5ccc(OC)cc5)[C@@H]4C)c4ccccc43)cc2)cc1 | -0.398
CO[C@H]1O[C@H](CO)[C@@H](OC(=O)Nc2ccccc2-c2ccccc2)[C@H](OC(=O)Nc2ccccc2-c2ccccc2)[C@@H]1OC(=O)Nc1ccccc1-c1ccccc1 | 0.926
O=C1C[C@@](C(=O)NCc2ccccc2)(c2ccc([N+](=O)[O-])cc2)[C@@H](c2ccc(CO)cc2)N1CC12CC3CC(CC(C3)C1)C2 | -0.0057
C=C(CCCC)/C(=C/C[C@H](OC(C)=O)c1ccc(OCCO)cc1)c1cnc2ccccc2c1 | 0.466

SMILES | composite z-score
COC(=O)[C@]1(Cc2ccccc2)N=C(c2ccc(OCCCO)cc2)O[C@@H]1c1ccccc1N=[N+]=[N-] | 0.165
COC(=O)C(CC#Cc1ccc2c(c1)[C@]1(C(=O)N2)[C@H](c2ccc(O)cc2)N2[C@H](c3ccccc3)[C@H](c3ccccc3)OC(=O)[C@H]2[C@@H]1C(=O)N1CCN(c2ncccn2)CC1)C(=O)OC | 0.518
CO[C@H]1O[C@H](CO)[C@@H](OC(=O)Nc2ccc(Br)cc2)[C@@H]2OC(=O)[C@H](Cc3cccc(Br)c3)C/C=C/C[C@@H](Cc3cccc(Br)c3)C(=O)O[C@@H]12 | 0.0911
COCCOC(=O)N1C(=O)[C@@]2(c3cc(C#CC4(O)CCCCCC4)ccc31)[C@H](c1ccccc1OCCO)N1[C@H](c3ccccc3)[C@H](c3ccccc3)OC(=O)[C@H]1[C@@H]2C(=O)N1CCc2cc(OC)c(OC)cc2C1 | 0.223
[N-]=[N+]=NCc1ccccc1[C@H]1OC(c2ccc(OCCCO)cc2)=N[C@@]1(Cc1ccccc1)C(=O)N1CCCCC1 | 0.515
COCCOC(=O)N1C(=O)[C@@]2(c3cc(C#CC4=CCCCC4)ccc31)[C@H](c1ccc(OCCO)cc1)N1[C@H](c3ccccc3)[C@H](c3ccccc3)OC(=O)[C@H]1[C@@H]2C(=O)N1CCc2cc(OC)c(OC)cc2C1 | 0.134
COCC(=C=CC[C@H](O)c1cccc(OCCO)c1)CCO | 0.663
C=CC[C@]1(C(=O)NCc2ccccc2)N=C(c2ccc(OCCCO)cc2)O[C@H]1c1ccccc1CN=[N+]=[N-] | 0.183
C=C(CCCC)C(=O)CC[C@@H](OC(C)=O)c1ccc(CO)o1 | -0.855
COc1ccc(C(=O)Nc2cccc(CN3C(=O)[C@]4(O[C@H](CCn5cc(CCO)nn5)[C@@H]([Si](C)(C)c5ccc(OC)cc5)[C@@H]4C)c4ccccc43)c2)cc1 | 0.196
COC(=O)c1c(CC[C@@H](CO)NC(=O)N[C@@H](Cc2ccccc2)Cn2cc(-c3ccccn3)nn2)oc(C(=O)N2CCOCC2)c1C(=O)OC | 0.15
C=CCN1C(=O)[C@]2(O[C@H](CCO)[C@@H]([Si](C)(C)c3ccc(OC)cc3)[C@@H]2C)c2cc(N(C=O)c3ccccc3)ccc21 | 0.0925
[N-]=[N+]=Nc1ccccc1[C@H]1OC(c2ccc(OCCCO)cc2)=N[C@@]1(CCS(=O)(=O)c1ccccc1)C(=O)NCc1ccccc1 | 0.307
O=C1OCCC=C[C@H]2OC34C=CCN(CCN5CCOCC5)C(=O)[C@H]3N(CCCCCO)C(=O)[C@@H]4C12 (stereo not given in full) | 0.953
O=C1O[C@@H](c2ccccc2)[C@@H](c2ccccc2)N2[C@@H](c3ccc(OCCO)cc3)[C@]3(C(=O)Nc4ccc(C#CCCO)cc43)[C@@H](C(=O)NC[C@H](O)c3ccccc3)[C@H]12 | -0.517
CN1C(=O)C2C=CC(C(O)c3ccccc3)N(N3CCCCC3)C2C1=O (stereo not given) | 0.988
O=C1NC(=O)C2C1C=CC(C(O)c1ccc(I)cc1)N2Nc1ccc(Cl)cc1Cl (stereo not given) | 0.99
